Sampled rows, rich in hits. Any-hit rate of the full collection: about 14%.
HCMV inh: blocks human cytomegalovirus replication. HFF cells, HCMV-luciferase reporter, 72 h; hits give low values. activity change, negative = inhibition, % at 57.5 µM. 410,000 tested, 4.5% active; in the data active = activity change below about -60%; inconclusive = no clear call, values can overlap the other calls; inactive = above about -39%
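Two-dose cell screen: HFF monolayers treated with compounds and infected with luciferase-expressing HCMV at 1 PFU/cell, 72 h at 37C, then lysed for luciferase measurement.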
FBPA Giardia inh: blocks Giardia fructose-bisphosphate aldolase activity; A8B2U2; purified Giardia FBPA; 290,000 tested, 0.71% active; Potency, µM (doses to about 59.6 µM), without a hit: at the top dose activity, negative = inhibition, actives largely listed as inhibitors; also: potency is read from the fitted curve at half-maximal effect; nearly all actives have a fitted effect of over 55% in size
Target sequence (A8B2U2 whole entry, looked up): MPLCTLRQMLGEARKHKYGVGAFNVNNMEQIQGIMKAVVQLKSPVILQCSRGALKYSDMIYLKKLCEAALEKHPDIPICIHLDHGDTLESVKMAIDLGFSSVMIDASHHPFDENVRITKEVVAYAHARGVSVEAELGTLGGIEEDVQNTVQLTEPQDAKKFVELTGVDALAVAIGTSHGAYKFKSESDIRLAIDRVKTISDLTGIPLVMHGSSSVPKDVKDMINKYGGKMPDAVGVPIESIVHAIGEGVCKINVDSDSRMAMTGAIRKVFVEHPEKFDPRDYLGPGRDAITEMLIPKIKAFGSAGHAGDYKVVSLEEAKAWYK
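Giardia FBPA (40 nM reagent) was preincubated 10 min at RT with compound (up to 57.5 uM final), then substrate plus GAPDH/TPI/NAD/arsenate coupling system with diaphorase/resazurin was added; resorufin fluorescence (525/598 nm) was read after 20 min.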
Pf growth 96h: P. falciparum growth inhibition at 96 hour, primary screen for plastid delayed-death inhibitors; P. falciparum luciferase reporter growth, 96 h; AID 504834; Potency, µM (titrated, usually from 28.7 µM), for inactives: at the highest dose activity change, negative = inhibition, most hits filed as inhibitors; 320,000 tested, 6.9% active; also: potency is read from the fitted curve at half-maximal effect
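96 h incubation, 37 C, 5% CO2, of luciferase-reporter P. falciparum-infected RBCs (2% hematocrit, 0.05% parasitemia final) with test compounds; endpoint luminescence.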
Pf growth 48h: P. falciparum growth inhibition at 48 hours (one generation); AID 504832; Potency, µM (series often up to 28.7 µM), for the others: at the highest dose activity change, negative = inhibition, most hits filed as inhibitors; P. falciparum luciferase growth in erythrocytes, 48 h; 310,000 tested, 5.9% active; also: potency is read from the fitted curve at half-maximal effect
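Erythrocytes infected with P. falciparum carrying an integrated firefly luciferase reporter (2% hematocrit, 0.1% parasitemia final) were exposed to compounds in RPMI 1640 with 0.5% Albumax at 37 C, 5% CO2. Growth inhibition was scored as reduced luminescence.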
Sm TGR block: blocks Schistosoma mansoni thioredoxin glutathione reductase; Q962Y6; purified TGR, DTNB reduction, TNB absorbance 405 nm; Potency, µM (highest dose often 114 µM), for the others: at the top dose activity change, negative = inhibition, most hits filed as inhibitors; 360,000 tested, 3% active; AID 485364; also: potency is read from the fitted curve at half-maximal effect; nearly all actives have a fitted effect of over 60% in size
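First, TGR (20 nM dispensed) and NADPH were mixed with compound. Second, a 15 min room-temperature incubation followed. Third, further NADPH and then DTNB were added to start the reaction. Finally, TNB absorbance was monitored kinetically.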
An asterisk follows results filed as active; ? = inconclusive; nt = not tested or not shown; ! = not active in a repeat; [ ] = remark or other dose. Unless noted, calls follow the shape of the dose curve; as a rule, active = well fitted curve in the direction sought with a large enough effect; inconclusive = small, poorly fitted or top-dose-only effect, or another doubt; inactive = no such curve, though single readings can be large; an effect the other way counts as inactive or inconclusive. % is scaled to controls: 0 for no effect and ±100 for the full control effect.

SMILES	HCMV inh	FBPA Giardia inh	Pf growth 96h	Pf growth 48h	Sm TGR block
C/C(=N\Nc1nc(C)c(C)s1)c1ccc([N+](=O)[O-])cc1	53.6	-20.5%	?	?	22.4µM*
COc1ccc(C(=O)NC(c2ccc(Cl)cc2)c2cc(Cl)c3cccnc3c2O)cc1 (centres undefined)	0.4	nt	nt	nt	0.9%
CC[C@H](C)[C@H](NC(=O)CNC(=O)[C@@H](NC(=O)[C@@H](NC(=O)[C@H](Cc1ccc(O)cc1)NC(=O)[C@H](CC(C)C)NC(=O)[C@H](C)NC(=O)[C@H](CCC(N)=O)NC(=O)CNC(=O)[C@@H]1CCCN1C(=O)CNC(=O)[C@H](Cc1ccccc1)NC(=O)[C@H](Cc1cnc[nH]1)NC(=O)[C@@H](NC(=O)CNC(=O)[C@H](CCCNC(=N)N)NC(=O)[C@H](CCCNC(=N)N)NC(=O)[C@@H](NC(=O)[C@H](CC(N)=O)NC(=O)[C@@H](N)CS)[C@@H](C)O)[C@@H](C)CC)[C@@H](C)O)[C@@H](C)O)C(=O)O	nt	0.9%	nt	nt	nt
COc1cccc(C2c3cccn3-c3ccccc3N2C=NC(C)(C)C)c1 (centres undefined)	22.5	nt	nt	nt	nt
O=C(C(=C1N(Cc2ccc(Cl)nc2)CCN1Cc1ccc(Cl)nc1)[N+](=O)[O-])C(Cl)Cl	-4.4	4.9%	-0.8%	nt	-12.4%
CCN(CC1CCCO1)C(=O)CCc1nnc(CCc2ccccc2)o1 (centres undefined)	59.4	nt	nt	nt	nt
COc1cc(/C=N\Nc2ccc([N+](=O)[O-])cc2)ccc1OCC(=O)Nc1ccc(C)c(C)c1	-71.6*	0.0%	71.8%	?	-11.7%
COc1ccc(NS(=O)(=O)c2cc(NC(=O)c3cnccn3)ccc2N2CCCC2)cc1	?	-24.4%	0.0%	?	-12.3%
O=[N+]([O-])c1ccc(O)c(/C=N/Nc2nc3ccccc3[nH]2)c1	-99.2*	-10.7%	75.7%	2.33µM*	3.6%
Cc1ccc(NC(=O)c2cc(S(=O)(=O)N3CCc4ccccc43)cn2C)cc1C	14.4	5.0%	-0.6%	?	15.2%
COC(=O)/C=C/C(=O)Nc1ccc(O)c(Cl)c1	60.6	-8.1%	?	-25.4%	44.7µM*
COc1ccc(C(=O)c2ccc(N3CCN(C(=O)c4ccc(F)cc4)CC3)c(F)c2)cc1Br	-88.5*	0.3%	-26.5%	nt	?
COc1ccc(C(=O)Nc2ccc3oc(-c4cccc(Cl)c4)cc(=O)c3c2O)cc1	-67.5*	1.3%	?	?	?
COc1ccc(C(=O)c2sc(Nc3ccccc3)nc2N)cc1	-61.1*!	1.8%	?	?	-14.4%
CCc1cc(C(=O)NC2CCCc3c2cnn3-c2ccc(F)cc2F)no1 (centres undefined)	-71.3*	nt	nt	nt	nt
CCOC(=O)c1c(C)[nH]c(C(=O)N/N=C\c2ccccc2O)c1C	-100.3*	-15.0%	?	?	-2.0%
O=C(NC1CCCCCC1)c1c(O)nc2sccn2c1=O	-25.4	nt	4.65µM*	6.57µM*	-6.5%
Cc1ccccc1N1CCN(C2CCCN(C(=O)c3ccsc3)C2)CC1 (centres undefined)	15.8	nt	?	-16.0%	-28.5%
Cc1cc(N2C(=O)C(=O)/C(=C(/O)c3ccc(F)cc3)C2c2ccc(Cl)cc2)no1 (centres undefined)	14.0	?	59.0%	13.1µM*	0.4%
COc1ccc(/C=N/NC(=O)c2nc(-c3ccccc3)cc(-c3ccccc3)n2)cc1OC	12.8	4.6%	2.33µM*	?	3.8%
NC(=O)C1CCN(c2ncnc3c2c(-c2ccccc2)cn3-c2ccccc2)CC1	39.1	0.6%	10.4µM*	nt	-31.5%
CCN1C(=O)[C@@H]2[C@H](C1=O)[C@@H]1C(=O)Nc3ccccc3C(=O)N1[C@@H]2c1cccc(Cl)c1	nt	-7.5%	45.2%	20.7%	-1.4%
COc1ccc(CCNC(=O)CSc2cn(Cc3cccc(C)c3)c3ccccc23)cc1OC	24.5	2.3%	9.28µM*	?	0.7%
Cc1cc(CNC(=O)CC2C(=O)NCCN2CC(c2ccccc2)c2ccccc2)on1 (centres undefined)	0.1	-21.0%	14.7µM*	1.5%	?
Cn1cccc1C(=O)N1CCC[C@@]2(CCN(Cc3ccccc3)C2)C1	nt	-3.5%	nt	nt	nt
SMILES	HCMV inh	FBPA Giardia inh	Pf growth 96h	Pf growth 48h	Sm TGR block
COCCNc1oc(/C=C/c2ccc(F)cc2)nc1S(=O)(=O)c1ccccc1	0.0	3.7%	?	?	31.6µM*
C#CCOCCOCCOCCNc1nc(N2CCN(C(=O)[C@H]([C@@H](C)CC)n3cc(CCCCN)nn3)CC2)nc(N2CCN(C(=O)[C@H]([C@@H](C)CC)n3cc(CCCN=C(N)N)nn3)CC2)n1	0.2	nt	7.38µM*	?	1.7%
COc1ccc(NC(=O)CC(c2ccco2)C(C)C)cc1 (centres undefined)	35.4	-5.9%	-13.4%	?	14.0%
Cc1cc(C)cc(NC(=O)c2cccn2-c2ncc(C(F)(F)F)cc2Cl)c1	31.5	-7.2%	13.1µM*	?	-1.3%
CN(C)S(=O)(=O)Oc1ccc(C(=O)Nc2cccc(C(F)(F)F)c2)cc1	-76.2*	-19.4%	1.65µM*	?	?
COc1ccc(C2/C(=C(\O)c3cccc(OC)c3)C(=O)C(=O)N2c2ccccn2)cc1 (centres undefined)	-106.7*	-1.5%	7.2%	?	-2.8%
CCOC(=O)c1ccc2ncc(C(=O)OCC)c(NCc3ccco3)c2c1	12.8	-15.8%	1.65µM*	nt	-28.6%[11.4 µM]
O=C(NCC1CCCO1)c1c(O)nc2sccn2c1=O (centres undefined)	-34.8	nt	-4.9%	0.2%	0.0%
O=C(NC(=S)Nc1ccccc1Br)C1CC1	37.6	nt	nt	nt	nt
COc1cc2c(cc1OC)n(CC(=O)c1cc(C)ccc1C)c(=O)n1nc(CCn3nc(C)cc3C)nc21	13.7	nt	nt	nt	-2.5%
O=C(NCc1ccco1)c1ccc(Oc2ccccc2)cc1	82.2	-18.9%	7.38µM*	nt	?
Cc1[nH]c(=O)[nH]c(=O)c1S(=O)(=O)Nc1cccc(Cl)c1C	10.7	nt	nt	nt	3.5%
Cc1ccc(S(=O)(=O)c2nc(-c3ccccc3)oc2N2CCCC2)cc1	-35.2	nt	?	11.5%	2µM*
CCc1nc2ccc(C(=O)N(C)Cc3ccco3)cn2c1N(CC)C(=O)NCCc1ccccc1	-6.1	nt	nt	nt	nt
COC(=O)c1sc2cccc(F)c2c1S(=O)(=O)Nc1ccc(C)cc1Cl	21.1	nt	nt	nt	-0.4%
COc1ccc(CC2(CO)CCN(CC3=CC[C@H]4C[C@@H]3C4(C)C)CC2)cc1	38.4	3.5%	13.6%	7.38µM*	1.2%
CCc1cc(=O)oc2c(C)c(OC(C)C(=O)N3CCC[C@@H]3C(=O)O)ccc12 (some centres undefined)	3.7	-16.6%	0.1%	-9.4%	7.9%
CC1CCN(c2cc(N3CCOCC3)c(F)cc2[N+](=O)[O-])CC1	?	-0.3%	183.5%	?	5.5%
CC(=O)c1ccc(N2CCN(c3ccc(S(=O)(=O)NCCN(C)C)cc3[N+](=O)[O-])CC2)cc1	4.0	3.3%	?	?	-32.9%
CC(=O)c1c(C)[nH]c(C(=O)COc2cc(C)cc(C)c2)c1C	-62.2*	-18.4%	68.9%	24.3%	-13.8%
COc1ccc(Nc2cc3c(cn2)nc(-c2ccc(OC)c(OC)c2)n3C)cn1	20.6	nt	nt	nt	nt
COc1ccc(CN=CC2=C(O)CNC2=O)cc1	-4.8	1.1%	35.6%	0.0%	5.1%
CC(=O)Nc1ccc(S(=O)(=O)CC(=O)CS(=O)(=O)c2ccc(NC(C)=O)cc2)cc1	-27.6	nt	nt	nt	nt
O=C(CSc1nnc(-c2ccccn2)n1Cc1ccccc1)NC1CCCC1	43.7	7.3%	?	8.28µM*	20.3%
COc1ccc(CC(=O)OC(C)C(=O)NCc2ccc3c(c2)OCO3)cc1OC (centres undefined)	-9.8	nt	7.6%	-13.8%	-5.9%
